{"source": "the supplement of paper PMC7380943", "note": "Counter-ions that a name gives are not always drawn. ± gives the standard deviation of the averaged measurements.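 Throughout, for HR repair efficiency (tdTomato+ cells) relative to control: compound given one day before doxycycline, which switches on I-SceI endonuclease expression to create double-strand breaks within the integrated reporter.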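 Throughout, for NHEJ repair efficiency (GFP+ cells) relative to control: compound given one day ahead of doxycycline, which switches on I-SceI endonuclease to cut the chromosomally integrated reporter and create DSBs.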"}
{"system": "CLZ3 (HCA2 human fibroblast dual HR-NHEJ reporter)", "assay": "NHEJ repair efficiency (GFP+ cells) relative to control (log10 fold); higher = more non-homologous end joining", "settings": "5 µM; doxycycline 0.5 ug/mL"}
{"smiles": "CC(=O)OCC1=C[C@@H]2OC(=O)C3=CO[C@@H](O[C@@H]4O[C@H](CO)[C@@H](O)[C@H](O)[C@H]4O)[C@H]1[C@@H]32", "note": "[Asperuloside]", "NHEJ repair efficiency (log10)": 0.0752}
{"smiles": "CCC/C=C1\\OC(=O)C2=C1CCC1C3C=C4C(=O)O/C(=C\\CCC)C4(CC3)C21", "note": "(configuration not stated) [Levistilide A]", "NHEJ repair efficiency (log10)": -0.106}
{"smiles": "CC1CCC(C(C)C)C(O)C1", "note": "(racemic) [dl-Menthol]", "NHEJ repair efficiency (log10)": 0.0823}
{"smiles": "O=C(O)CC(O)(CC(=O)O)C(=O)O", "note": "[Citric Acid]", "NHEJ repair efficiency (log10)": -0.0431}
{"smiles": "O=C(O)/C=C/C(=O)O", "note": "[Fumaric Acid]", "NHEJ repair efficiency (log10)": 0.0532}
{"smiles": "C[C@H]1[C@H](OC(=O)CCC(=O)O)O[C@@H]2O[C@@]3(C)CC[C@H]4[C@H](C)CC[C@@H]1[C@@]24OO3", "note": "[Artesunate]", "NHEJ repair efficiency (log10)": -0.0268}
{"smiles": "COc1cc2c(=O)c(-c3ccc(O)cc3)coc2cc1O", "note": "[Glycitein]", "NHEJ repair efficiency (log10)": 0.0336}
{"smiles": "CC1(C)CC[C@]2(C(=O)O[C@@H]3O[C@H](CO[C@@H]4O[C@H](CO)[C@@H](O)[C@H](O)[C@H]4O)[C@@H](O)[C@H](O)[C@H]3O)CC[C@]3(C)C(=CC[C@@H]4[C@@]5(C)CC[C@H](O[C@@H]6OC[C@H](O)[C@H](O)[C@H]6O)[C@@](C)(CO)[C@@H]5CC[C@]43C)[C@@H]2C1", "note": "[Akebiasaponin D]", "NHEJ repair efficiency (log10)": 0.328}
{"smiles": "OCC1=C[C@@H](O)[C@@H]2C=CO[C@@H](O[C@@H]3O[C@H](CO)[C@@H](O)[C@H](O)[C@H]3O)[C@H]12", "note": "[Aucubin]", "NHEJ repair efficiency (log10)": 0.0297}
{"smiles": "O=C(/C=C/c1ccc(O)c2c1[C@H](C(=O)O)[C@@H](c1ccc(O)c(O)c1)O2)O[C@H](Cc1ccc(O)c(O)c1)C(=O)O", "note": "[Lithospermic acid]", "NHEJ repair efficiency (log10)": 0.072}
{"smiles": "Oc1cc(O)c2c(c1)OC(c1ccc(O)c(O)c1)C(OC1(c3ccc(O)c(O)c3)Oc3cc(O)cc(O)c3C(O)C1O)C2", "note": "(configuration not stated) [Procyanidins]", "NHEJ repair efficiency (log10)": 0.0386}
{"smiles": "O=Cc1ccc(O[C@@H]2O[C@H](CO)[C@@H](O)[C@@H](O)[C@H]2O)cc1", "note": "[Helicide]", "NHEJ repair efficiency (log10)": "0.119 ± 0.097"}
{"smiles": "CC(C)=CC(O)C/C(C)=C/COc1c2ccoc2cc2oc(=O)ccc12", "note": "(configuration not stated) [Notopterol]", "NHEJ repair efficiency (log10)": 0.0643}
{"smiles": "Cc1cc(O)c(C(=O)CCC(C)C)c(=O)o1", "note": "[Pogostone]", "NHEJ repair efficiency (log10)": -0.0825}
{"smiles": "O=c1cc(-c2ccc(O)c(O)c2)oc2c([C@@H]3O[C@H](CO)[C@@H](O)[C@H](O)[C@H]3O)c(O)cc(O)c12", "note": "[Orientin]", "NHEJ repair efficiency (log10)": 0.0454}
{"smiles": "C=CCc1ccc(O)c(OC)c1", "note": "[Eugenol]", "NHEJ repair efficiency (log10)": 0.027}
{"smiles": "O=c1cc(-c2ccc(O)cc2)oc2cc(O)c(O)c(O)c12", "note": "[Scutellarein]", "NHEJ repair efficiency (log10)": -0.103}
{"smiles": "O=C(/C=C/c1ccc(O)cc1)OC[C@H]1O[C@@H](Oc2c(-c3ccc(O)cc3)oc3cc(O)cc(O)c3c2=O)[C@H](O)[C@@H](O)[C@@H]1O", "note": "[Tiliroside]", "NHEJ repair efficiency (log10)": -0.00145}
{"smiles": "COc1cc(O)cc(O)c1C(=O)/C=C/c1ccccc1", "note": "[Cardamonin]", "NHEJ repair efficiency (log10)": 0.233}
{"smiles": "COc1cc2c(cc1OC)[C@@H]1Cc3ccc(OC)c(OC)c3CN1CC2", "note": "[Tetrahydropalmatine]", "NHEJ repair efficiency (log10)": -0.0787}
{"smiles": "CC1(C)O[C@H]1COc1c2ccoc2cc2oc(=O)ccc12", "note": "[Oxypeucedanin]", "NHEJ repair efficiency (log10)": 0.0689}
{"smiles": "C=C1C2CCC3(C4C[C@H]5C6(CCC[C@@]5(C)CN(CC)C46)[C@H]3[C@H]2O)[C@@H]1O", "note": "[Bullatine A]", "NHEJ repair efficiency (log10)": -0.197}
{"smiles": "CC(C)=CCc1c(-c2ccc(O)cc2O)oc2c([C@H]3C=C(C)C[C@@H](c4ccc(O)cc4O)[C@@H]3C(=O)c3ccc(O)cc3O)c(O)cc(O)c2c1=O", "note": "[Kuwanon G]", "NHEJ repair efficiency (log10)": 0.0109}
{"smiles": "NC(=O)NC1NC(=O)NC1=O", "note": "(configuration not stated) [Allantoin]", "NHEJ repair efficiency (log10)": 0.029}
{"smiles": "COc1ccc(CCO[C@@H]2O[C@H](CO[C@@H]3OC[C@H](O)[C@H](O)[C@H]3O)[C@@H](OC(=O)/C=C/c3ccc(O)c(OC)c3)[C@H](O[C@@H]3O[C@@H](C)[C@@H](O)[C@@H](O)[C@H]3O)[C@H]2O)cc1O", "note": "[Angoroside C]", "NHEJ repair efficiency (log10)": 0.0985}
{"smiles": "COc1ccc2cc3[n+](cc2c1OC)CCc1cc2c(cc1-3)OCO2", "note": "[Berberine hydrochloride]", "NHEJ repair efficiency (log10)": -0.127}
{"smiles": "COc1cc2oc(=O)ccc2c(OC)c1C[C@@H](O)C(C)(C)O", "note": "[Toddalolactone]", "NHEJ repair efficiency (log10)": 0.0484}
{"smiles": "COc1cc(O)c(CC=C(C)C)c(O)c1C(=O)/C=C/c1ccc(O)cc1", "note": "[Xanthohumol]", "NHEJ repair efficiency (log10)": 0.0812}
{"smiles": "CC1CCC(C(C)C)C(O)C1", "note": "(configuration not stated) [Menthol]", "NHEJ repair efficiency (log10)": 0.0621}
{"smiles": "CC1(C)O[C@H]2CC(=O)OC[C@]23[C@H]2CC[C@@]4(C)[C@H](c5ccoc5)OC(=O)[C@H]5O[C@]54[C@]2(C)C(=O)C[C@@H]13", "note": "[Limonin]", "NHEJ repair efficiency (log10)": 0.0392}
{"system": "CLZ3 (HCA2 human fibroblast dual HR-NHEJ reporter)", "assay": "HR repair efficiency (tdTomato+ cells) relative to control (log10 fold); higher = more homologous recombination", "settings": "5 µM; doxycycline 0.5 ug/mL"}
{"smiles": "C/C=C\\c1ccc(OC)cc1", "note": "[cis-Anethol]", "HR repair efficiency (log10)": 0.0605}
{"smiles": "C=C1CCC[C@]2(C)C[C@]3(O)OC(=O)C(C)=C3C[C@@H]12", "note": "[Atractylenolide Iii]", "HR repair efficiency (log10)": 0.0542}
{"smiles": "CC(C)=CCC/C(C)=C/CC/C(C)=C/CC/C(C)=C/CC/C(C)=C/CC/C(C)=C/CC/C(C)=C/CC/C(C)=C/CC/C(C)=C/CO", "note": "[Solanesol]", "HR repair efficiency (log10)": -0.0545}
{"smiles": "CC(=O)C1=C(O)C=C2Oc3c(C(C)=O)c(O)c(C)c(O)c3C2(C)C1=O", "note": "(stereo in doubt) [Usnic Acid]", "HR repair efficiency (log10)": 0.00791}
{"smiles": "C=C(C)[C@@H]1CC[C@]2(C(=O)O)CC[C@]3(C)[C@H](CC[C@@H]4[C@@]5(C)CCC(=O)C(C)(C)[C@@H]5CC[C@]43C)[C@@H]12", "note": "[Liquidambaric Acid]", "HR repair efficiency (log10)": 0.0487}
{"smiles": "CC(C)=C1C/C=C(\\C)CC/C=C(\\C)CC1=O", "note": "[Germacrone]", "HR repair efficiency (log10)": -0.103}
{"smiles": "CC(/C=C/C=C(\\C)C(=O)O[C@@H]1O[C@H](CO[C@@H]2O[C@H](CO)[C@@H](O)[C@H](O)[C@H]2O)[C@@H](O)[C@H](O)[C@H]1O)=C\\C=C\\C=C(C)\\C=C\\C=C(/C)C(=O)O[C@@H]1O[C@H](CO[C@@H]2O[C@H](CO)[C@@H](O)[C@H](O)[C@H]2O)[C@@H](O)[C@H](O)[C@H]1O", "note": "[Crocin]", "HR repair efficiency (log10)": 0.0109}
{"smiles": "CC[C@H](CC[C@@H](C)[C@H]1CC[C@H]2[C@@H]3CC=C4C[C@@H](O)CC[C@]4(C)[C@H]3CC[C@]12C)C(C)C", "note": "[β-Sitosterol]", "HR repair efficiency (log10)": 0.098}
{"smiles": "C[C@@H]1O[C@@H](OC[C@H]2O[C@@H](Oc3cc(O)c4c(c3)O[C@H](c3ccc(O)cc3)CC4=O)[C@H](O)[C@@H](O)[C@@H]2O)[C@H](O)[C@H](O)[C@H]1O", "note": "[Narirutin]", "HR repair efficiency (log10)": -0.053}
{"smiles": "CC(=O)OCC1=C[C@@H]2OC(=O)C3=CO[C@@H](O[C@@H]4O[C@H](CO)[C@@H](O)[C@H](O)[C@H]4O)[C@H]1[C@@H]32", "note": "[Asperuloside]", "HR repair efficiency (log10)": 0.1}
{"smiles": "CCC/C=C1\\OC(=O)C2=C1CCC1C3C=C4C(=O)O/C(=C\\CCC)C4(CC3)C21", "note": "(configuration not stated) [Levistilide A]", "HR repair efficiency (log10)": 0.0314}
{"smiles": "CC1CCC(C(C)C)C(O)C1", "note": "(racemic) [dl-Menthol]", "HR repair efficiency (log10)": 0.0753}
{"smiles": "O=C(O)CC(O)(CC(=O)O)C(=O)O", "note": "[Citric Acid]", "HR repair efficiency (log10)": -0.109}
{"smiles": "O=C(O)/C=C/C(=O)O", "note": "[Fumaric Acid]", "HR repair efficiency (log10)": 0.136}
{"smiles": "C[C@H]1[C@H](OC(=O)CCC(=O)O)O[C@@H]2O[C@@]3(C)CC[C@H]4[C@H](C)CC[C@@H]1[C@@]24OO3", "note": "[Artesunate]", "HR repair efficiency (log10)": -0.241}
{"smiles": "COc1cc2c(=O)c(-c3ccc(O)cc3)coc2cc1O", "note": "[Glycitein]", "HR repair efficiency (log10)": 0.1}
{"smiles": "CC1(C)CC[C@]2(C(=O)O[C@@H]3O[C@H](CO[C@@H]4O[C@H](CO)[C@@H](O)[C@H](O)[C@H]4O)[C@@H](O)[C@H](O)[C@H]3O)CC[C@]3(C)C(=CC[C@@H]4[C@@]5(C)CC[C@H](O[C@@H]6OC[C@H](O)[C@H](O)[C@H]6O)[C@@](C)(CO)[C@@H]5CC[C@]43C)[C@@H]2C1", "note": "[Akebiasaponin D]", "HR repair efficiency (log10)": -0.29}
{"smiles": "OCC1=C[C@@H](O)[C@@H]2C=CO[C@@H](O[C@@H]3O[C@H](CO)[C@@H](O)[C@H](O)[C@H]3O)[C@H]12", "note": "[Aucubin]", "HR repair efficiency (log10)": 0.121}
{"smiles": "O=C(/C=C/c1ccc(O)c2c1[C@H](C(=O)O)[C@@H](c1ccc(O)c(O)c1)O2)O[C@H](Cc1ccc(O)c(O)c1)C(=O)O", "note": "[Lithospermic acid]", "HR repair efficiency (log10)": 0.0325}
{"smiles": "Oc1cc(O)c2c(c1)OC(c1ccc(O)c(O)c1)C(OC1(c3ccc(O)c(O)c3)Oc3cc(O)cc(O)c3C(O)C1O)C2", "note": "(configuration not stated) [Procyanidins]", "HR repair efficiency (log10)": 0.123}
{"smiles": "O=Cc1ccc(O[C@@H]2O[C@H](CO)[C@@H](O)[C@@H](O)[C@H]2O)cc1", "note": "[Helicide]", "HR repair efficiency (log10)": "0.0668 ± 0.075"}
{"smiles": "CC(C)=CC(O)C/C(C)=C/COc1c2ccoc2cc2oc(=O)ccc12", "note": "(configuration not stated) [Notopterol]", "HR repair efficiency (log10)": 0.151}
{"smiles": "Cc1cc(O)c(C(=O)CCC(C)C)c(=O)o1", "note": "[Pogostone]", "HR repair efficiency (log10)": -0.0091}
{"smiles": "O=c1cc(-c2ccc(O)c(O)c2)oc2c([C@@H]3O[C@H](CO)[C@@H](O)[C@H](O)[C@H]3O)c(O)cc(O)c12", "note": "[Orientin]", "HR repair efficiency (log10)": 0.0493}
{"smiles": "C=CCc1ccc(O)c(OC)c1", "note": "[Eugenol]", "HR repair efficiency (log10)": -0.0172}
{"smiles": "O=c1cc(-c2ccc(O)cc2)oc2cc(O)c(O)c(O)c12", "note": "[Scutellarein]", "HR repair efficiency (log10)": -0.025}
{"smiles": "O=C(/C=C/c1ccc(O)cc1)OC[C@H]1O[C@@H](Oc2c(-c3ccc(O)cc3)oc3cc(O)cc(O)c3c2=O)[C@H](O)[C@@H](O)[C@@H]1O", "note": "[Tiliroside]", "HR repair efficiency (log10)": -0.0226}
{"smiles": "COc1cc(O)cc(O)c1C(=O)/C=C/c1ccccc1", "note": "[Cardamonin]", "HR repair efficiency (log10)": -0.195}
{"smiles": "COc1cc2c(cc1OC)[C@@H]1Cc3ccc(OC)c(OC)c3CN1CC2", "note": "[Tetrahydropalmatine]", "HR repair efficiency (log10)": 0.0375}
{"smiles": "CC1(C)O[C@H]1COc1c2ccoc2cc2oc(=O)ccc12", "note": "[Oxypeucedanin]", "HR repair efficiency (log10)": 0.0078}
{"smiles": "C=C1C2CCC3(C4C[C@H]5C6(CCC[C@@]5(C)CN(CC)C46)[C@H]3[C@H]2O)[C@@H]1O", "note": "[Bullatine A]", "HR repair efficiency (log10)": -0.165}
{"smiles": "CC(C)=CCc1c(-c2ccc(O)cc2O)oc2c([C@H]3C=C(C)C[C@@H](c4ccc(O)cc4O)[C@@H]3C(=O)c3ccc(O)cc3O)c(O)cc(O)c2c1=O", "note": "[Kuwanon G]", "HR repair efficiency (log10)": 0.129}
